Reference: the supplement of paper PMC10338343
± gives the standard deviation.

tested on: MILI (PIWIL2) piRISC loaded with piRNA #1 (26 nt); assay: pre-steady-state target cleavage rate (min^-1); guide: piRNA #1 5'p-UGAGGUAGUAGGUUGUAUAGUAUCCA; MIWI and MILI are mouse PIWI proteins and EfPiwi is from a freshwater sponge; tags in brackets are library labels; higher = faster piRNA-guided slicing of the target; conditions: auxiliary factor: 500 nM mouse GTSF1
In short: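 A transcribed, DNA-blocked target RNA library (0.1 nM) and 1 nM active affinity-purified piRISC bearing one synthetic guide were incubated in HEPES–potassium acetate buffer at 33 °C for 0–8 or 0–960 min, either with or without 500 nM GTSF1 partner protein. Uncleaved targets were sequenced, normalised to depth and to weakly complementary targets, and pooled over three trials, with k3 capped at 0.0001 min^-1. The pre-steady-state cleavage rate was derived with a burst-and-steady-state fit.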

Sequence | pre-steady-state target cleavage rate
GGAGACCUAUGAAUACUACCUACUAGCUCA | 0.00378 ± 0.0025
GGAGAGGAUUCAAUACAACCUACUACCUCA | 0.132 ± 0.01
GGAGAGGUUACUAAACAACCUACUACCUCA | 0.142 ± 0.013
GGAGACCAUACUAUUGAACCUACUACCUCA | 0.153 ± 0.013
GGAGACGAUAGUAUACAACCUUCUACCUCA | 0.00961 ± 0.003
GGAGACCUAUCUAUUCAACCUACAACCUCA | 0.0889 ± 0.011
GGAGACCUAUGUAUACAACCUAAUACCUCA | 0.0196 ± 0.0049
GGAGACCUAACUAUACAAGCUACUACCACA | 0.309 ± 0.029
GGAGACCUAUGAUUACAACCUACUACUUCA | 0.00418 ± 0.0024
GGAGACCUAUGUAUACAACGUACUACCACA | 0.00942 ± 0.003
GGAGACCAUAGUAUACAAGCUACUACCUCA | 0.16 ± 0.015
GGAGACCUAUGUAUACAUCCUAGUACCUCA | 0.015 ± 0.0049
GGAGACCUAUGAUAUGUACCUACUAGGACA | < 0.0001
GGAGACCAUACUAUACAACCAACUACCACA | 0.00384 ± 0.0026
GGAGACCUAUGAUUACAACCUACUACCCUCA | 0.00361 ± 0.0029
GGAGUGGAUACUAAUGAACCUACUACCUCA | 0.0477 ± 0.0065
GGAGACCUAUCUAUACAACCUACUACGUGA | 0.0608 ± 0.013
GGAGACCUAUCUUUACAACCUACUACCUGA | 0.0554 ± 0.012
GGAGACCUAUCUAUACAACGUACAACCUCA | 0.0149 ± 0.0048
GGAGACCUAUGAAUACAACCUACUACCGCA | 0.00764 ± 0.003

Sequence | pre-steady-state target cleavage rate
GGAGACCUAACUAUUCAACCUACUACCUCA | 0.138 ± 0.022
GGAGACCUUACUAUACUACCUACUACCACA | 0.173 ± 0.014
GGAGACCUAACUAUAGAACCUACUAGCUCA | 0.00426 ± 0.0041
GGAGAGCAUACUAUAGAACCUACUACCUCA | 0.142 ± 0.012
GGAGACCUAUCUAUAAAACCUACUACCUCA | 0.0877 ± 0.013
GGAGACCUAUCUAUAGAACCUACUACCUCA | 0.0821 ± 0.013
GGAGACCAUACUAUACAACCUACUCCUCA | 0.0178 ± 0.0057
GGAGACCUAUCUUUACAACCUACAACCUCA | 0.0745 ± 0.01
GGAGACCUAUGUAUACAAGCUAGUACCUCA | 0.0538 ± 0.0098
GGAGACCUUACUAUAGAACCUACUUCCUCA | 0.00446 ± 0.0033
GGAGACCUAUCUUUACAACCUACUACCACA | 0.105 ± 0.016
GGAGACCUAUCUAAACAACCUACUACGUCA | 0.0213 ± 0.0039
GGAGACCUAUCUAUACAACCUGCUACCUCA | 0.0162 ± 0.0048
GGAGACCUAUGAUUACAACCUACUACACUCA | 0.00616 ± 0.0025
GGAGACCUAUGAUAACAACCUACUGCCUCA | 0.00428 ± 0.0031
GGAGAGGAUACAAUAGAACCUACUACCUCA | 0.148 ± 0.012
GGAGACCUAUGAAUACAACCUAGUACCUGA | < 0.0001
GGAGACCUAUCUAUACUACCUUCUACCUCA | 0.00727 ± 0.003
GGAGACCUAUCUAUACAACCUAGAACCUCA | 0.00829 ± 0.0026
GGAGAGGAUACUAUUCUACCUACUACCUCA | 0.179 ± 0.013
